# Only a sample is shown.
# aSyn UTR act = Activators via SNCA 5'UTR binding, MLPCN. alpha-synuclein 5'UTR reporter, activators screen. activity score, % (tested at 7.5 µM), hits read low. hit rate 7.1% among 300,000; in the data active means activity score below about -60%
# The depositor's hits bear a star.
SMILES,aSyn UTR act
Cc1ccc(CNC(=O)Nc2ccccc2)c(C)c1,-153*
O=C(CSc1nncs1)NC(=O)Nc1ccc2c(c1)OCCO2,-134*
Clc1ccc(Nc2ccc(NCc3ccccc3)nn2)cc1,-72*
COc1ccc(C(=O)/C=C/c2ccccc2OC)c(OC(=O)c2ccc([N+](=O)[O-])cc2)c1,-332*
Cn1c(SCc2ccc(F)cc2)nnc1-c1cnccn1,-85*
CCOc1ccc2nc(SCC(=O)c3cccs3)sc2c1,-122*
O=C(Nc1ccc(F)cc1)c1nsc(Cl)c1Cl,-178*
CCOC(=O)c1nn(-c2ccc(C)cc2)cc1O,-62*
CC(=O)N(C)c1nnc(-c2ccccn2)s1,-71*
Cn1ccnc1SCC(=O)c1ccc(O)cc1,-65*
COc1ccc(-c2ccc3sc4ccccc4c(=O)c3c2)cn1,-81*
Cc1ccc(-c2cc(C(=O)NCc3cccnc3)no2)cc1,-90*
O=[N+]([O-])c1ccccc1OCCOc1ccccc1[N+](=O)[O-],-138*
CCN(CC)CCNc1ccnc2cc(Cl)ccc12,-62*
COc1ccc(-c2nsc3c(N4CCN(S(=O)(=O)c5ccccc5F)CC4)ncnc23)cc1,-69*
Cn1c(=O)[nH]c(=O)c2c1nc(Br)n2Cc1cccc(Br)c1,-70*
CCCOc1ccc(C(=O)Nc2ccc3c(c2)OCO3)cc1,-95*
Cc1ccc2nc(-c3ccc(SCC(=O)N4CCc5ccccc54)nc3)[nH]c2c1,-388*
Cc1ccc(NCCC(=O)c2cccs2)cc1Cl,-87*
Cc1ccc(NC(=O)CCCC2CCCCC2)c(O)c1,-150*
Oc1ccc(-c2csc(Nc3ccccn3)n2)c(O)c1,-134*
CCC(=O)Nc1nc2ccccc2n1Cc1ccc(C)cc1,77
COC(=O)c1cnc(SCc2ccc(Cl)cc2)n1C,-70*
O=C(Nc1ccc(Cl)cc1)c1ccc2c(c1)OCO2,-84*
Cn1nnc2cc(C(=O)Nc3ccc(Cl)cc3)ccc21,-117*
SMILES,aSyn UTR act
C#CCN1C(=O)S/C(=C\c2ccc(N3CCOCC3)cc2C)C1=O,-150*
Cc1cc(C)c2nc(N3CCN(C(=O)c4ccco4)CC3)sc2c1,-115*
O=C(NC1CC(=O)c2sccc21)c1ccc(Cl)cc1Cl (stereo unspecified),-87*
COc1ccc(/C=C/C(=O)c2ccoc2)cc1,-62*
COc1cccc(C(=O)CSc2nnnn2C2CCCCC2)c1,-74*
COc1cc(C2=NOC(C(=O)NCc3ccc(F)cc3)C2)cc(OC)c1OC (stereo unspecified),77
CCc1ccc2c(c1)/C(=C/C(=O)c1cccs1)C(=O)N2,-65*
Clc1ccc(-n2nnc(-c3cccnc3Cl)n2)cn1,-130*
Cc1cc(NC(=O)COc2cccc(C)c2C)no1,-66*
CC(=O)Nc1cccc(NC(=O)CSc2ncc(-c3ccccc3)[nH]2)c1,-80*
O=C(NCc1ccco1)c1nc2ccccc2s1,-107*
CCCCCOc1ccc(CN2CCOCC2)cc1Cl,-154*
O=C(Nc1ccc(N2CCOCC2)cc1)c1cc2ccccc2o1,-110*
CCn1c(SCC(=O)N=Nc2c(O)[nH]c3ccccc23)nc2ccccc21,-79*
COc1ccccc1NC(=O)CSc1nnc(-c2ccccc2)o1,-90*
Cc1cc(NCCCn2ccnc2)n2nc(C)c(-c3ccccc3)c2n1,-140*
CC(C)N=C1NN=C(c2ccc(Cl)c(Cl)c2)CS1,-228*
CCc1ccc(OCC(=O)O/N=C(\N)c2ccncc2)cc1,-99*
Cn1cc(C(=O)N/N=C/c2c(O)ccc3ccccc23)ccc1=O,96
Cc1occc1C(=O)Nc1nnc(-c2cccs2)s1,-351*
CCOc1ccc(NC(c2ccccn2)c2oc(CO)cc(=O)c2O)cc1 (stereo unspecified),-104*
C(=N\n1cnnc1)/c1cccc(OCCOc2ccccc2)c1,-65*
N#C/C(=N\Nc1ccccc1F)C(=N)N1CCCCC1,-158*
COc1cccc(-c2nc(CS(=O)(=O)c3ccccc3)no2)c1,-126*
c1ccc2c(-c3cn4ccccc4n3)c[nH]c2c1,-281*
SMILES,aSyn UTR act
Cc1nc(NC(=S)NC(=O)c2cccs2)ccc1Br,-161*
CC(C)Oc1cccc(C(=O)NC(=S)Nc2cccnc2)c1,-114*
CCOc1cc(/C=C\[N+](=O)[O-])ccc1OCC(=O)Nc1ccccc1C,-80*
COc1ccccc1CC(=O)Nc1nc(-c2ccc(F)c(F)c2)cs1,-83*
C/C(=N\NC(=O)c1nnn(-c2nonc2N)c1CN1CCc2ccccc21)c1ccccc1O,75
CC(C)c1nc2sc3ccccc3c(=O)c2c(=O)n1Cc1ccccc1,54
CCOC(=O)Cc1c(C)nc2c(-c3ccccc3)cnn2c1C,-70*
Cc1ccc(Nc2n[nH]c(C)c2[N+](=O)[O-])cc1C,-164*
O=C(NC1=NCCS1)c1sc2ccccc2c1Cl,-166*
Cc1nnsc1SCCNC(=O)Nc1ccc(Cl)cc1,-98*
COc1cccc(C(=O)Nc2cc3c(cc2Cl)OCCCO3)c1,-130*
C=CCOC(=O)/C(=C\c1ccccc1)NC(=O)c1ccc(C)cc1,-175*
O=S(=O)(/C=C/c1ccccc1)Oc1ccccc1,-80*
Cc1ccccc1C(=O)N1CCN(c2ccc(NC(=O)c3ccc4c(c3)OCO4)cc2)CC1,48
COc1ccc(C(=O)/C=C/Nc2ccccn2)c(OC)c1,-160*
CCCCOc1ccc(C(=O)Nc2cccc(C)n2)cc1,-68*
CCOC(=O)Cc1csc(NC(=O)c2sc3nc4c(C)cc(C)cc4cc3c2N)n1,-94*
CC1CCCCN1C(=O)CSc1nnc(-c2ccccc2F)o1 (stereo unspecified),-84*
COc1cc(OC)cc(C(=O)NC(=S)NNC(=O)c2cnccn2)c1,73
COC(=O)c1ccc(/C(O)=C(\C#N)c2nc3ccccc3s2)cc1,-150*
O=C(/C=C/c1c(F)cccc1Cl)Nc1ccncc1,-328*
Cc1cc(NCCCN)nc(-c2ccccc2O)n1,-69*
O=C(CSc1n[nH]c(-c2ccccn2)n1)Nc1ccccc1,57
COc1ccc(Nc2oc(COc3ccc(OC)cc3)nc2C#N)cc1,78
CCOC(=O)/C(C#N)=C\C=C1C=CN(C)C=C1,-150*
SMILES,aSyn UTR act
Cc1occc1C(=O)N/N=C/c1cccs1,-82*
O=C(N/N=C/c1ccsc1)c1ccccn1,-92*
CSC(=CC(=O)c1ccccc1)SC,-77*
Cc1cc(OCC(=O)NC2CCCCC2)ccc1Cl,-62*
CC(C)C(=O)Nc1cccc(NC(=O)c2cc3ccccc3o2)c1,-108*
Cc1ccn2c(=O)nc(SCC(=O)c3ccccc3)nc2c1,-76*
Cc1ccc(N/C(N)=N/c2nc(CSc3nnc(C)s3)cc(=O)[nH]2)c(C)c1,83
CC(C)c1ccc(N(C(=O)c2csnn2)C(C(=O)NC(C)(C)C)c2ccncc2)cc1 (stereo unspecified),-158*
Cc1ccc(NC(=O)C(=O)NCC2CCCO2)cc1 (stereo unspecified),-85*
CCOC(=O)Cn1c(=NC(=O)c2ccc([N+](=O)[O-])s2)sc2ccccc21,-180*
O=C(Nc1ccc(Nc2ccccc2)cc1)c1ccccc1F,-174*
